Compounds with a hit are over-represented: about 12% of the library has one in this group of screens.
HP1b binding inh = HP1-beta chromodomain-methylated histone interaction inhibition; AlphaScreen HP1-beta / biotin-H3K9me3 peptide binding; Potency, µM (top dose mostly 114 µM), for the others: top-dose activity change, negative = inhibition, hits mostly inhibitors; hit rate 0.56% among 390,000; AID 540317; P83916; further: nearly all actives have a fitted effect of over 70% in size
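AlphaScreen: HP1-beta (50 nM) preformed 30 min with biotin-H3(1-18)K9me3 peptide (50 nM) in PBS pH 7.4, 0.01% Tween-20. Compound added for 30 min at RT, then streptavidin donor/nickel chelate acceptor beads (10 ug/mL) for 30 min.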
Sfp inh = Sfp phosphopantetheinyl transferase inhibition; Potency, µM, for inactives: largest response in the series, negative = inhibition, usual class: inhibitors; Q9F4F7; Biochemical Sfp PPTase activity, qHTS; hit rate 3.5% among 310,000;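 further: the enzyme is Sfp with the accession as filed and its product quenches rhodamine fluorescence; 0% = enzyme reaction without inhibitor and -100% = no enzyme wells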
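Compounds were incubated with enzyme (final 15 nM) for 15 min at room temperature before substrate addition started the reaction. Fluorescence at 525 nm excitation, 598 nm emission was recorded immediately and after 30 minutes.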
G9a block = G9a (human) methyltransferase inhibition; G9a H3K9 monomethylation, AlphaScreen, 2 h; Potency, µM (doses to about 102 µM), for the others: at the top dose activity, negative = inhibition, actives largely listed as inhibitors; hit rate 8.8% among 350,000; further: on the % scale 0 is the no-effect control and ±100 the full control effect; nearly all actives have a fitted effect of over 75% in size
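Enzyme 20 nM + cpd, 15 min RT; add b-H3K9 pep 500 nM / SAM 20 uM; 2 h RT; anti-H3K9me1 Ab 0.5 ug/mL + SA donor / anti-rabbit acceptor beads 20 ug/mL each, 10 min; AlphaScreen read.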
BAZ2B block = BAZ2B (human) inhibition; Q9UIF8; AlphaScreen BAZ2B-H3K14Ac peptide displacement; AID 504333; hit rate 4.4% among 360,000; Potency, µM (top dose mostly 114 µM), for the others: at the top dose activity change, negative = inhibition, hits mostly inhibitors; further: on the % scale 0 is the no-effect control and ±100 the full control effect; nearly all actives have a fitted effect of over 60% in size
Target sequence (Q9UIF8 whole entry, looked up): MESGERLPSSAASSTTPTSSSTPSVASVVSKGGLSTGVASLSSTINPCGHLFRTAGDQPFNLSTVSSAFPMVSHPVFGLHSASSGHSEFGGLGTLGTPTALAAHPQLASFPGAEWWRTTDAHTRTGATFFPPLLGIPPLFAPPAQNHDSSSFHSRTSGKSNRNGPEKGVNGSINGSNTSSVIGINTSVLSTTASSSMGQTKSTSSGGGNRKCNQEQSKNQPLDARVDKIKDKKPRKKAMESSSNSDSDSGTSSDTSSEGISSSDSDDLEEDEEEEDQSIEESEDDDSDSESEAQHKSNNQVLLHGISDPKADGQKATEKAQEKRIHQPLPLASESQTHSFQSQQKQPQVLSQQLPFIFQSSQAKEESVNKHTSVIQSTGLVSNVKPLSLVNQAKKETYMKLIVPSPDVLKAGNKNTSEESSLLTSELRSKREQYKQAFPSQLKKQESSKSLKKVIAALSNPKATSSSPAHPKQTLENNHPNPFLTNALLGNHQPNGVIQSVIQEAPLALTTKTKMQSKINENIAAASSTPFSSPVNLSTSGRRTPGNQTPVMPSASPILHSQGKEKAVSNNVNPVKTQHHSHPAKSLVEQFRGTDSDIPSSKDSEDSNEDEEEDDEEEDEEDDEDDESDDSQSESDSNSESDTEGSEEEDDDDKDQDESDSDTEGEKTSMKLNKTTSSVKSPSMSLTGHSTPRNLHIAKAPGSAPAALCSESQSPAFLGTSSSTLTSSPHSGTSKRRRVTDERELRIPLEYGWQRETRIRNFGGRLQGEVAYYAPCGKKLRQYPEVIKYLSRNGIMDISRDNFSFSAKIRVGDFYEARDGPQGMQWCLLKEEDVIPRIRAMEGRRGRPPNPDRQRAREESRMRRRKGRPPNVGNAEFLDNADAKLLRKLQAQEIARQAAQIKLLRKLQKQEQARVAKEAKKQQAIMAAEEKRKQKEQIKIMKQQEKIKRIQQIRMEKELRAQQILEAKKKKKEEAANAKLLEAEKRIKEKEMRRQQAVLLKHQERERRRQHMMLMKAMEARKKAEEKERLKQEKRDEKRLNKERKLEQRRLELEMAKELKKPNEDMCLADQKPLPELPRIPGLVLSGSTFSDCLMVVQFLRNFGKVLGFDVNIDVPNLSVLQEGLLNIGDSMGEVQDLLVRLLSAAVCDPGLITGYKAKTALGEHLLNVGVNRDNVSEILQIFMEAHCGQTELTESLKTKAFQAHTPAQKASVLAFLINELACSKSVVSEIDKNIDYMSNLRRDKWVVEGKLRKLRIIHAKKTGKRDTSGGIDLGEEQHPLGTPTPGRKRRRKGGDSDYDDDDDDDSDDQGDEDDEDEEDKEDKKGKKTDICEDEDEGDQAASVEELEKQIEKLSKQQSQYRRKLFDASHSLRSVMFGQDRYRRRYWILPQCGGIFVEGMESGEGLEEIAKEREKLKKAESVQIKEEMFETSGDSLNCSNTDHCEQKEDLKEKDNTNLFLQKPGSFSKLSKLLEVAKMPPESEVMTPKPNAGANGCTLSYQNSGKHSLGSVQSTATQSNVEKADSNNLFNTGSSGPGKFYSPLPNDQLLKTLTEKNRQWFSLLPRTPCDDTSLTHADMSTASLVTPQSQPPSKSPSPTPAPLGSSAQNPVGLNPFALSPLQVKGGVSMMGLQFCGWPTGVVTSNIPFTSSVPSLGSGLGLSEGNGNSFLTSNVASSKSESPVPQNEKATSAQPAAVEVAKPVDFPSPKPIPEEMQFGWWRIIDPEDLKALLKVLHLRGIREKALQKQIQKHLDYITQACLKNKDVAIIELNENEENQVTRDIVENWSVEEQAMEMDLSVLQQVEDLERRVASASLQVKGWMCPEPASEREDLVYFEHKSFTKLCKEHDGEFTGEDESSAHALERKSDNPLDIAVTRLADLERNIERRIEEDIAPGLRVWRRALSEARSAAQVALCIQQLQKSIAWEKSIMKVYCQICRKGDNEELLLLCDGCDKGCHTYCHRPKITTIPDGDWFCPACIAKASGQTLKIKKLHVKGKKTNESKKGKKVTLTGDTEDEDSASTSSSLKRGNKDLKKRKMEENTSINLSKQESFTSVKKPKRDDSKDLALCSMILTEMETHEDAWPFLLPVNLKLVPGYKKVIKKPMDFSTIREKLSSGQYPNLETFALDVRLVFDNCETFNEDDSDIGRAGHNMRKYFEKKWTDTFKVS
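BAZ2B 50 nM plus b-H3(5-23)K14Ac 50 nM, PBS pH 7.4/0.01% Tween-20, 30 min RT; compound added (max 110 uM), 30 min RT; streptavidin donor/Ni-chelate acceptor beads 10 ug/mL final, 20 min dark; AlphaScreen read.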
L3MBTL1 block = blocks human L3MBTL1. Potency, µM (series often up to 57.1 µM), inactives show at the highest dose activity, negative = inhibition, hits mostly inhibitors. AID 485360. hit rate 0.66% among 230,000. AlphaScreen L3MBTL1–H3K9me1 peptide binding; further: on the % scale 0 is the no-effect control and ±100 the full control effect; nearly all actives have a fitted effect of over 60% in size
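L3MBTL1 (50 nM) pre-complexed 30 min with biotinylated H3(1-15)K9me1 peptide (75 nM), then compounds added for 30 min at room temperature; AlphaScreen streptavidin donor/nickel chelate acceptor beads (10 ug/mL final) read after 30 min dark incubation.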
JMJD2A Tudor = inhibitors of human JMJD2A Tudor domain; O75164; AlphaScreen JMJD2A-Tudor / H3K4me3 peptide binding; Potency, µM (series often up to 114 µM), inactives show top-dose activity change, negative = inhibition, actives largely listed as inhibitors; hit rate 4.4% among 390,000; AID 504339; further: on the % scale 0 is the no-effect control and ±100 the full control effect; nearly all actives have a fitted effect of over 50% in size
Starred values were filed as active, the others as inactive; ? = inconclusive; · = no result given; ! = repeats disagree; [ ] = another dose, or the depositor's remark. The call rests on the fitted dose curve; in most records, active means well fitted curve in the direction sought with a large enough effect; inconclusive means small, poorly fitted or top-dose-only effect, or another doubt; inactive means no such curve, though single readings can be large; an effect the other way counts as inactive or inconclusive. Potency means the concentration at half of the fitted maximal effect.

SMILES	HP1b binding inh	Sfp inh	G9a block	BAZ2B block	L3MBTL1 block	JMJD2A Tudor
COC(=O)c1ccc(NN=Nc2ccc(C)cc2)cc1	79.4µM*	-17.3%	7.94µM*	?	-1.3%	31.6µM*
COc1cc2c(cc1OC)C(c1ccc(N(C)C)cc1)CC(=O)N2 (configuration not stated)	-15.8%	-26.6%	?	?	·	?
Cc1[nH]c2ccccc2c1Cc1n[nH]c(=S)n1C	-43.2%	3.3%	2µM*	1.9%	-5.1%	6.31µM*
CO[C@H]1C[C@@H]2CC[C@@H](C)[C@@](O)(O2)C(=O)C(=O)N2CCCC[C@H]2C(=O)O[C@H]([C@H](C)C[C@@H]2CC[C@@H](O)[C@H](OC)C2)CC(=O)[C@H](C)/C=C(\C)[C@@H](O)[C@@H](OC)C(=O)[C@H](C)C[C@H](C)/C=C/C=C/C=C/1C	·	-1.8%	-18.5%[12.7 µM]	·	·	·
Cc1ccc(NCc2ccccc2-c2nnc(-c3ccccc3Cl)o2)c(C)c1	-8.7%	·	-49.5%[59 µM]	?	·	?
COc1ccc(-c2cccc(NC(=O)c3ccco3)c2)nn1	8.4%	·	50.1µM*	-17.5%	-10.9%	-21.4%
Cc1ccc(N2C(=O)CS(=O)(=O)C23C(=O)N(C)c2ccccc23)cc1F (configuration not stated)	17.2%	·	12.6µM*	5.6%[57.1 µM]	·	-10.4%
COc1cc(OC)c2ccc(=O)oc2c1C(CCN1CCCCC1)c1ccc(N(C)C)cc1 (configuration not stated)	-32.5%	-16.2%	?	39.8µM*	·	35.5µM*
Cc1ccc(S(=O)(=O)NC(C)C(=O)Nc2cccc([N+](=O)[O-])c2)cc1 (configuration not stated)	5.6%	18.1%	?	-23.8%	-1.8%	-15.4%
COc1ccc(S(=O)(=O)N2CCN(Cc3ccc(OC)c(OC)c3)CC2)cc1	55.5%	8.5%	·	7.1%	-1.2%	-8.3%
O=C(Nc1nc(-c2ccco2)c(-c2ccco2)s1)C1CC(=O)N(c2ccc3c(c2)OCCO3)C1 (configuration not stated)	-86.9%	10µM*	?	11.2µM*	?	25.1µM*
Cc1ccc(Sc2ccc(CN3CCCC3)cc2[N+](=O)[O-])cc1	?	-4.2%	?	?	?	44.7µM*
COc1cccc2nc(-c3cccs3)nc(NN3C(=O)C=C(C)C3=O)c12	·	?	·	·	·	-25.5%
CCc1ccc(C(=O)C(C)CN2CCCCC2)cc1 (configuration not stated)	·	8.0%	-48.9%[12.7 µM]	·	·	·
COc1cccc(-c2nc(N3CCCC3)c3ccccc3n2)c1O	-9.2%	-14.9%	·	?	5.0%	?
COCCNC(=O)/C(C#N)=C/c1cc(Br)c(O)c(OC)c1	0.6%	-3.9%	14.1µM*	-11.6%	3.7%	-8.6%
Cc1ccc(C)c(OCC(O)CN2CCC(C)CC2)c1C (configuration not stated)	-38.2%	-17.2%	?	50.1µM*	-1.3%	-23.3%[11.4 µM]
COc1cccc2c(=O)c(C(=O)O)c[nH]c12	34.1%	-10.2%	22.4µM*	?	·	79.4µM*
O=C(CN1CCN(c2ccc(F)cc2)CC1)c1ccc2c(c1)OCO2	30.7%	-21.1%	31.6µM*	-24.5%	-2.1%	-28.3%
O=c1nc(Nc2ccc(OCc3ccccc3)cc2)sc2ncccc12	22.0%	5.1%	50.1µM*	-11.6%	1.3%	-16.2%
Cn1c(=O)[nH]c(=O)c2c1nc(SCC(=O)O)n2CCCc1ccccc1	25.7%	5.6%	2.4%[2.33 µM]	-11.4%	·	-10.7%
C#CCOCCOCCOCCNc1nc(N2CCN(C(=O)C([C@@H](C)O)n3cc([C@@H](N)CCCCN)nn3)CC2)nc(N2CCN(C(=O)[C@H](CC(N)=O)n3cc([C@@H](N)C(C)C)nn3)CC2)n1 (some centres not stated)	17.8%	·	·	·	-1.2%	?
Clc1ccc2nc(-c3ccncc3)cc(-c3ccccc3)c2c1	6.3%	9.7%	-7.0%[59 µM]	-21.2%	-4.0%	-17.0%
Clc1ccc2nc(-c3ccccn3)c(Nc3ccc4c(c3)OCO4)n2c1	?	-2.7%	17.6%	2.82µM*	?	2.24µM*
COc1ccc(N2CCN(c3oc(COc4ccccc4Cl)nc3C#N)CC2)cc1	?	-4.7%	10µM*	7.94µM*	·	?
CCc1ccc2nc(NC(=O)C3CSC4(C)CCC(=O)N34)sc2c1 (configuration not stated)	22.4%	·	28.2µM*	-34.2%	-7.2%	-11.9%
C/C=C/Cn1c(Br)nc2c1c(=O)[nH]c(=O)n2C	46.9%	6.9%	-9.0%[59 µM]	-1.9%	-6.4%	-11.3%

Screens (PubChem)
